The entries come from a sample that favours hits as a whole.
SARS PLP yeast = inhibitors of SARS-CoV papain-like protease in yeast | S. cerevisiae expressing SARS-CoV PLpro, growth rescue | Potency, µM (titrated, usually from 32.9 µM), usual class: activators | 0.19% of 330,000 active | AID 485353; calls by dose curve; also: nearly all actives have a fitted effect of over 55% in size
Shiga inhibitor = blocks Shiga toxin action in Vero cells. inhibition, % at 38.7 µM. AID 2315. Vero cells, Shiga toxin protein synthesis inhibition reporter. 9.2% of 290,000 active; in the data active = inhibition mostly above about 28%, no sharp cut-off; inactive = mostly below about 43%
TbPYK inhibitor = blocks Trypanosoma brucei pyruvate kinase; Potency, µM (doses to about 76.8 µM), most hits filed as inhibitors; 0.12% of 410,000 active; TbPYK enzyme, Kinase-Glo Plus ATP luminescence, 45 min; also: nearly all actives have a fitted effect of over 50% in size
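Assay buffer: 50 mM TEA pH 7.2, 100 mM KCl, 10 mM MgCl2, 0.05% BSA, 0.01% Tween-20. Pyruvate kinase from T. brucei plus substrate met compound, then ADP (130 uM final). Luminescence was read post 45 min RT.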
LmPK inh = blocks Leishmania mexicana pyruvate kinase activity; purified LmPK, Kinase-Glo ATP luminescence, 1 h; Potency, µM (series often up to 57.5 µM), most hits filed as inhibitors; AID 1721; 0.37% of 290,000 active
Target sequence (Q27686 whole entry, looked up): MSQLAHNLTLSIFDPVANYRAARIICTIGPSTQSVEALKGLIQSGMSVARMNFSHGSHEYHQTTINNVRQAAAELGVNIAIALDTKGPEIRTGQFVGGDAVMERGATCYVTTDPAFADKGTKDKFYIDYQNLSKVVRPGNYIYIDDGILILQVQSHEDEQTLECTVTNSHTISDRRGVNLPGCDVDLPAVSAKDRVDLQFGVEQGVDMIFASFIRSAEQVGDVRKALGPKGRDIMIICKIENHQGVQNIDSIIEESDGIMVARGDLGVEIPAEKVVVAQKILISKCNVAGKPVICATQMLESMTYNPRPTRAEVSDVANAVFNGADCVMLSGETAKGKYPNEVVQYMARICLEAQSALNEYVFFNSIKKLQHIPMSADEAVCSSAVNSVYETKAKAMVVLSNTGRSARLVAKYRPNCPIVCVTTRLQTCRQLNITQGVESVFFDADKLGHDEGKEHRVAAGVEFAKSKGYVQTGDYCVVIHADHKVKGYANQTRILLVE
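0.1 nM LmPK, 0.5 mM PEP, 0.1 mM ADP; 50 mM imidazole pH 7.2, 7 mM MgCl2, 50 mM KCl; 1 h RT. Kinase-Glo luminescence readout, normalized to no-enzyme (full inhibition) and uninhibited wells.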
Cycloheximide cs = counter-screen for Shiga toxin inhibitors: cycloheximide protein synthesis inhibition. cell reporter, cycloheximide protein synthesis inhibition counterscreen. max response, %. 12% of 300,000 active; in the data active = max response mostly above about 13%, no sharp cut-off; inactive = mostly below about 14%; also: read at 38.3 µM for the half of the compounds with a filed dose
NS1 inh = influenza NS1 inhibition; AID 2326; 0.4% of 270,000 active; Potency, µM (doses to about 46.1 µM); calls by dose curve; also: actives are rising curves; nearly all actives have a fitted effect of over 50% in size
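Compounds were scored for reversing the slow growth caused by influenza A NS1 in S. cerevisiae, measured by optical density at 600 nm. Assay medium contained 2% galactose at pH 6.0; NS1-free yeast of the same strain were the positive control.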
Large screens that a line does not name were inactive. Unless noted, calls follow the shape of the dose curve; as a rule, active = well fitted curve in the direction sought with a large enough effect; inconclusive = small, poorly fitted or top-dose-only effect, or another doubt; inactive = no such curve, though single readings can be large; an effect the other way counts as inactive or inconclusive.

O=C(CN1C(=O)NC(c2ccc(F)cc2)C1=O)Nc1ccc2c(c1)OCCO2 (stereo unspecified)	none (no result: Shiga inhibitor, LmPK inh, Cycloheximide cs, NS1 inh)
Oc1ccc(N2CCN(Cc3c(-c4ccccc4)nc4ccccn34)CC2)cc1	TbPYK inhibitor inconclusive, LmPK inh inconclusive
CC1=C(OC(=O)C(C)(C)C)C(C)(C)C(c2ccccc2)OC1=O (stereo unspecified)	none
Cc1nc(-c2coc3cc(O)c(C)cc3c2=O)cs1	LmPK inh 7.1µM, Cycloheximide cs 21
Cc1cccc(OCC(=O)Nc2ccc(NC(=O)c3ccccc3)cc2)c1	none
CCCc1sc(N/N=C/c2ccccn2)nc1-c1ccc(F)cc1	Shiga inhibitor 52, Cycloheximide cs 25
Cc1cccc(OCC(=O)Nc2ccccc2OCc2cc(=O)n3ccccc3n2)c1	none (no result: SARS PLP yeast, Shiga inhibitor, LmPK inh, Cycloheximide cs, NS1 inh)
COc1nc(C)cnc1NS(=O)(=O)c1cccnc1-c1ccc(-c2nnco2)cc1	none (no result: SARS PLP yeast, Shiga inhibitor, LmPK inh, Cycloheximide cs, NS1 inh)
O=C(CC1C(=O)N(c2ccc(F)cc2)C(=O)N1Cc1ccc2c(c1)OCO2)Nc1ccc(F)cc1 (stereo unspecified)	none (no result: SARS PLP yeast, Shiga inhibitor, LmPK inh, Cycloheximide cs, NS1 inh)
COc1cc(CN2CCC(C(=O)NCCC(C)C)CC2)ccc1OCc1ccccc1	Shiga inhibitor 101, Cycloheximide cs 25
FC(F)Oc1ccccc1/C=N/n1cnc2ccccc21	Shiga inhibitor 116, Cycloheximide cs 50 (no result: NS1 inh)
N#C/C(=C/c1ccc(O)c(O)c1)c1nc2ccccc2[nH]1	Shiga inhibitor 76.6, Cycloheximide cs 26.2
Cc1cccc(NC(=O)c2cnc3sccn3c2=O)n1	none (no result: SARS PLP yeast, Shiga inhibitor, LmPK inh, Cycloheximide cs)
CCOc1ccc2oc(C(=O)Nc3ccc4c(c3)OCO4)c(C)c2c1	Shiga inhibitor 106, Cycloheximide cs 25
CCOC(=O)/C(C#N)=C1/C=CN(c2ccccc2)C=N1	SARS PLP yeast inconclusive
Cc1ccc(C(=O)NCC(=O)OCC(=O)Nc2ccc(Cl)cn2)cc1	none (no result: Shiga inhibitor, LmPK inh, Cycloheximide cs, NS1 inh)
CC(NNC(=S)N1CCCCCC1)c1ccc2ccccc2n1 (stereo unspecified)	none (no result: SARS PLP yeast, Shiga inhibitor, LmPK inh, Cycloheximide cs, NS1 inh)
CN1OC[C@@H]2CN(Cc3cc(Cl)cc(Cl)c3)[C@H](c3cccc(Br)c3)C[C@@H]21	none (no result: SARS PLP yeast, Shiga inhibitor, LmPK inh, Cycloheximide cs, NS1 inh)
O=C(NCC1CCCO1)c1nn2cccnc2c1Cl (stereo unspecified)	Shiga inhibitor 28, Cycloheximide cs 24
O=C(CC1Sc2ccccc2NC1=O)Nc1cccnc1 (stereo unspecified)	none
CCCCC(=O)Nc1cccc(NC(=O)c2ccc3c(c2)OCO3)c1	Cycloheximide cs 14
Cc1ccc(C)c(C(=O)COc2ccc(C)nc2[N+](=O)[O-])c1	none
COc1ccc(NC(=O)C/C(C)=N/NC(=O)c2ccncc2)c([N+](=O)[O-])c1	none (no result: NS1 inh)
CCCOC(=O)c1ccc(NC(=O)/C=C/c2cccs2)cc1	Shiga inhibitor 73, Cycloheximide cs 33
NCCCC[C@H](NC(=O)[C@@H]1CCCN1C(=O)[C@@H](N)CCCN=C(N)N)C(=O)N1CCC[C@H]1C(=O)N[C@@H](CCC(N)=O)C(=O)N[C@@H](CCC(N)=O)C(=O)N[C@@H](Cc1ccccc1)C(=O)O	none (no result: SARS PLP yeast, TbPYK inhibitor, LmPK inh, NS1 inh)
COCCN1CN=C(Nc2nc(C)c3ccc(C)cc3n2)NC1	none (no result: TbPYK inhibitor)
O=C(Nc1ccc(N2CCOCC2)cc1)NC1CCCCC1	Shiga inhibitor 67, Cycloheximide cs 18
Cc1ccc(N=c2oc3cc(O)ccc3cc2C(N)=O)cc1	Shiga inhibitor 81, Cycloheximide cs 56
CCOC(=O)c1cc2c(nc1N)CC(C)(C)OC2	none
COc1ccc(/C=N/NC(=O)c2cccc(C(=O)N/N=C/c3ccc(OC)c(OC)c3)n2)cc1OC	none
O=C(Nc1ccc(Br)cc1F)c1ccncc1	Shiga inhibitor 56, Cycloheximide cs 25
O=C(Nc1ccc(N2CCCC2)cc1)c1cc(Cl)ccc1Cl	Cycloheximide cs 13 (no result: Shiga inhibitor)
Cc1nc2ccn(Cc3ccccc3)c(=O)c2cc1C(=O)Nc1ccc(F)cc1Cl	none (no result: SARS PLP yeast, Shiga inhibitor, LmPK inh, Cycloheximide cs, NS1 inh)
COc1cccc(N2CCN(C(=O)c3ccc4nc(N5CCC(C)CC5)sc4c3)CC2)c1	Shiga inhibitor 117, Cycloheximide cs 64
O=C(COc1ccccc1[N+](=O)[O-])N1CCCc2ccccc21	Cycloheximide cs 17
O=C(CCNS(=O)(=O)c1ccc(Br)s1)Nc1ccc(Br)cc1	none (no result: SARS PLP yeast, Shiga inhibitor, LmPK inh, Cycloheximide cs, NS1 inh)
CN1CCN(Cc2nc(N)nc(Nc3ccc4c(c3)OCCO4)n2)CC1	Shiga inhibitor 60, Cycloheximide cs 30
Cn1nnc2cc(C(=O)Nc3cccnc3)ccc21	none
CC(C)c1ccc(C(=O)NN2CCOCC2)cc1	none
O=C(NCC(=O)N(c1ccc(F)cc1)C(C(=O)NC1CCCC1)c1cccnc1)c1ccco1 (stereo unspecified)	none
C/C(=N\Nc1ccccn1)c1ccc(C#N)cc1	Shiga inhibitor 43, Cycloheximide cs 25 (no result: NS1 inh)

High-throughput results deposited in PubChem BioAssay by National Center for Advancing Translational Sciences (NCATS).
